{"source": "PubChem BioAssay (EPA / NIEHS)", "note": "Calls of active or inactive are those of the source. How the source made its calls: active means hit-call score of the fitted dose curve at least 0.9, where 1 is the maximum; inactive means score below 0.9."}
{"tested_on": "not listed separately", "experiment": "CCTE_Deisenroth_5AR_NBTE_donor: CCTE's 5alpha-reductase NanoBRET Target Engagement Assay […], Deisenroth Lab (AID 2284319)", "conditions": "actives raise or lower the signal", "summary_of_the_method": "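In this secondary endpoint, donor luminescence from SRD5A2-NanoLuc in transfected HEK293T flags artifacts. Test chemical (10 nM - 29.9 uM) is present five hours, tracer the last two; mock-tracer wells run plate-matched; data fitted bidirectionally against DMSO.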"}
{"smiles": "CCCCNC(=O)OCC#CI", "AC50": "50 µM (active)"}
{"smiles": "N#CC(CCc1ccc(Cl)cc1)(Cn1cncn1)c1ccccc1", "note": "(stereo not given)", "outcome": "inactive"}
{"smiles": "Oc1ccccc1-c1ccccc1", "outcome": "inactive"}
{"smiles": "COc1ccc(C(c2ccc(OC)cc2)C(Cl)(Cl)Cl)cc1", "outcome": "inactive"}
{"smiles": "COC(=O)N(OC)c1ccccc1COc1ccn(-c2ccc(Cl)cc2)n1", "outcome": "inactive"}
{"tested_on": "not listed separately", "experiment": "CCTE_Deisenroth_5AR_NBTE_acceptor: CCTE's 5alpha-reductase NanoBRET Target Engagement Assay - Autofluorescence Screen, Deisenroth Lab (AID 2284321);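 further: compound fluorescence in the acceptor channel under 460 nm excitation flags autofluorescence artifacts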", "conditions": "actives raise or lower the signal", "summary_of_the_method": "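Acceptor fluorescence intensity was read as an artifact-detection endpoint. Test chemicals at an assumed nominal 100 uM were excited at 460 nm across three independent runs. Activity was fitted bidirectionally against DMSO.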"}
{"smiles": "CCCCNC(=O)OCC#CI", "AC50": "50 µM (active)"}
{"smiles": "N#CC(CCc1ccc(Cl)cc1)(Cn1cncn1)c1ccccc1", "note": "(stereo not given)", "outcome": "inactive"}
{"smiles": "Oc1ccccc1-c1ccccc1", "outcome": "inactive"}
{"smiles": "COc1ccc(C(c2ccc(OC)cc2)C(Cl)(Cl)Cl)cc1", "outcome": "inactive"}
{"smiles": "COC(=O)N(OC)c1ccccc1COc1ccn(-c2ccc(Cl)cc2)n1", "outcome": "inactive"}
{"tested_on": "SRD5A2 (gene 6716)", "experiment": "CCTE_Deisenroth_5AR_NBTE_ratio: CCTE's 5alpha-reductase NanoBRET Target Engagement Assay - Ratio, Deisenroth Lab (AID 2284322)", "conditions": "actives raise or lower the signal", "summary_of_the_method": "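HEK293T transiently expressing SRD5A2-NanoLuc; cells exposed to chemical (8-point, 10 nM - 29.9 uM) for 5 h total, testosterone tracer added for final 2 h. NanoBRET acceptor/donor ratio (650/460 nm), bidirectional fit vs DMSO.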"}
{"smiles": "CCCCNC(=O)OCC#CI", "AC50": "50 µM (active)"}
{"smiles": "N#CC(CCc1ccc(Cl)cc1)(Cn1cncn1)c1ccccc1", "note": "(stereo not given)", "outcome": "inactive"}
{"smiles": "Oc1ccccc1-c1ccccc1", "AC50": "31.5 µM (active)"}
{"smiles": "COc1ccc(C(c2ccc(OC)cc2)C(Cl)(Cl)Cl)cc1", "outcome": "inactive"}
{"smiles": "COC(=O)N(OC)c1ccccc1COc1ccn(-c2ccc(Cl)cc2)n1", "AC50": "34.1 µM (active)"}
